Sampled rows, rich in hits. Any-hit rate of the full collection: about 19%.
IL-1B inflam inh: blocks inflammasome-driven IL-1 beta release; activity change, % at 57.5 µM; actives 4.7% (n = 360,000); THP-1 LPS/ATP IL-1B secretion, AlphaLISA, 16 h; hits give low values; in the data active means activity change below about -50%; inconclusive means mostly about -30% to -49%
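Secreted IL-1B measured by AlphaLISA bead assay after 16 h compound exposure of THP-1 cells; compounds (final up to 57.5 uM) added 1 h before LPS (250 ng/mL) and ATP (1.25 mM) stimulation; lower signal means less secretion.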
DT40 TDP1 CPT: DT40-hTDP1 cell growth loss with CPT | AID 686979 | actives 12% (n = 420,000) | chicken DT40 Tdp1-/-;hTDP1 cells + 20 nM CPT, ATP luminescence, 48 h | Potency, µM (doses to about 46.2 µM), most hits filed as inhibitors; further: nearly all actives have a fitted effect of over 55% in size
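Chicken DT40 Tdp1-/- cells stably complemented with human TDP1 were seeded at 400 cells/well in medium containing 20 nM camptothecin, exposed to pin-transferred compounds, and grown at 37 °C for at least 48 hr. Viability was read as ATP luminescence.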
HT1080NT lethal: kills 2HG-producing HT-1080-NT fibrosarcoma cells; HT-1080-NT fibrosarcoma viability, CellTiter-Glo ATP luminescence, 48 h; Potency, µM (series often up to 46.1 µM), hits mostly cytotoxic; actives 1.6% (n = 360,000);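 further: NT is the 2HG producing partner of a matched IDH1 knockdown line; nearly all actives have a fitted effect of over 55% in size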
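HT-1080-NT fibrosarcoma cells (2HG-overproducing), 750 cells/well in RPMI with 5% FBS, dosed after 2 h and incubated 48 h at 37C. CellTiter-Glo luminescence normalized to DMSO and no-cell wells; concentration-response curves fitted and classed.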
HT1080 IDH1KD tx: toxicity to HT-1080 IDH1 knockdown cells (counter line); HT-1080 IDH1 knockdown viability, ATP luminescence, 48 h; Potency, µM (series often up to 46.1 µM), usual class: cytotoxic; actives 2% (n = 360,000); AID 686971
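CellTiter-Glo luminescence after 48 h compound exposure at 37 degrees C of IDH1-knockdown HT-1080 cells in 5% FBS RPMI. %Activity scaled between DMSO wells and cell-free media wells, with curves fitted and assigned curve classes.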
ELG1 repair inh: blocks ELG1-dependent DNA repair in HEK293T cells. HEK293T ELG1-luciferase reporter, luminescence, 16 h; DNA damage induced by 5-fluorouridine. Potency, µM (highest dose often 46.1 µM), hits mostly inhibitors. actives 2.3% (n = 330,000). AID 504467; further: nearly all actives have a fitted effect of over 55% in size
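Step one: seed 2,000 cells per well. Step two: pin-transfer compound or DMSO alongside 5-fluorouridine. Step three: incubate 16 hr, 37 °C, 5% CO2. Step four: add ONE-Glo, wait 30 min, read luminescence.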
DT40 TDP1 no CPT: qHTS for Inhibitors of human tyrosyl-DNA phosphodiesterase 1 (TDP1): qHTS in cells in absence of CPT; DT40 Tdp1-/- hTDP1 cells, no CPT, ATP luminescence, 48 h; Potency, µM (top dose mostly 46.2 µM), hits mostly inhibitors; actives 15% (n = 420,000); AID 686978, 2013; further: nearly all actives have a fitted effect of over 55% in size
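Chicken DT40 Tdp1-/- cells complemented with human TDP1, screened without camptothecin (DMSO vehicle only), 400 cells/well. Compounds pin-transferred, cells incubated at 37 °C for at least 48 hr. Growth read as ATP-dependent luminescence (CellTiter-Glo, 30 min at RT).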
A number is an active result; n = inactive; u = inconclusive; x = not tested or not shown; ! = repeats disagree; [ ] = remark or other dose. Unless noted, the call rests on the fitted dose curve; in most records, active means well fitted curve in the direction sought with a large enough effect; inconclusive means small, poorly fitted or top-dose-only effect, or another doubt; inactive means no such curve, though single readings can be large; an effect the other way counts as inactive or inconclusive.

SMILES	IL-1B inflam inh	DT40 TDP1 CPT	HT1080NT lethal	HT1080 IDH1KD tx	ELG1 repair inh	DT40 TDP1 no CPT
O=C(CN1Cc2ccccc2OC(c2ccsc2)C1)NCC1OCCc2ccccc21 (stereo unspecified)	x	n[9.04 µM]	x	x	x	n
CCCCCc1cc(=O)oc2c(C(CCN3CCCC(C)C3)c3cc(OC)c(OC)c(OC)c3)c(OC)cc(OC)c12 (stereo unspecified)	-59.9	u	u	u	n	29.1µM
CNC(=O)NC(=O)C(C)OC(=O)c1oc2ccccc2c1CSc1ccc(Cl)cc1 (stereo unspecified)	n	u	n	n	n	21µM
COc1ccc(NC(=O)N2CC3(CCN(C(=O)c4c(C)noc4C)CC3)C2)cc1	x	n	x	x	x	n
COc1ccc(OC)c(S(=O)(=O)NC(=O)C2(C)CCN2C(=O)CC2CCCC2)c1 (stereo unspecified)	n	n	n	n	x	n
C/C(=N\Nc1nc(-c2ccccc2O)nc2ccccc12)c1ccccc1	n	u	n	n	n	7.3µM
CCOC(=O)c1cccc(NC(=O)CC(c2ccc(F)cc2)N2Cc3ccccc3C2=O)c1 (stereo unspecified)	x	u	x	x	x	26µM
CCOc1ccc(CCN2C(=O)C(=O)N([C@@H](CC(C)C)CN3CCC[C@H]3CN3C(=O)C(=O)NC[C@@H]3Cc3ccccc3)C[C@@H]2Cc2ccccc2)cc1	u	16µM	u	u	x	16µM
COC(=O)C1=C(O)C(C(=O)OC)C(c2ccc(C)cc2)C(C#N)(C#N)C1c1ccc(C)cc1 (stereo unspecified)	n	5.17µM	n	n	u	4.11µM
O=C(Nc1ccc2nc(-c3ccccc3)[nH]c2c1)c1cccs1	-65	26µM	u	n[9.24 µM]	u	13µM
Cc1cc(C)c(C#N)c(N2CCN(Cc3ccc4c(c3)OCO4)CC2)n1	n	u	n	n	u	u
O=C(c1ccco1)N(Cc1ccco1)c1ccc(O)cc1	-106	n	n	n	n	u
CCOCc1c(C(=O)NCC(c2ccco2)N2CCCC2)oc2ccccc12 (stereo unspecified)	n	23µM	n	n	n	u
CCC(C)NC(=O)c1cc2c(=O)n(CC)c3ccccc3c2s1 (stereo unspecified)	u	u	n	n	n	u
CCOc1cc(C(c2c(C)[nH]n(-c3ccccc3)c2=O)c2c(C)[nH]n(-c3ccccc3)c2=O)ccc1O	x	u	x	x	x	5.2µM
Cc1cccc(N(CC(=O)N/N=C/c2ccc(C(=O)O)cc2)S(=O)(=O)c2ccccc2)c1C	n	n	n	n	x	u
CC1CCN(S(=O)(=O)c2ccc3c(ccn3CCC(=O)NCc3ccccc3F)c2)CC1	x	16.4µM	x	x	x	u
CC1=NN(C(=O)c2cccc(Cn3nc(C)c([N+](=O)[O-])c3C)c2)C(O)(C(F)(F)F)C1 (stereo unspecified)	n	n	7.9µM	5µM	n	u
COc1ccc(NC(=O)c2cc3c(=O)n(Cc4cccs4)ccc3nc2C)c(OC)c1	x	16µM	x	x	x	u
CN(C)CCC(C(=O)c1ccccc1)c1ccccn1 (stereo unspecified)	n	n	n	n	x	n
Cc1ccc2c(c1)CCCN2C(=O)CCc1nc2ccccc2c(=O)[nH]1	n	0.46µM	8.2µM	u	u	u
CC(NC(=O)OCc1ccccc1)C(=O)NCC(=O)NC(Cc1ccc(OC(C)(C)C)cc1)C(=O)OC(C)(C)C (stereo unspecified)	n	21µM	n	n	u	12µM
Fc1cccc(NCCc2c[nH]c3ccccc23)n1	n	n	n	n	n	u
O=C1NN=C2CCCCCCCCCCC12 (stereo unspecified)	n	n	n	n	x	n
COc1cc(Cl)ccc1NC(=O)COc1ccccc1C(=O)N1CCN(c2ccc(O)cc2)CC1	n	23µM	n	n	13µM	23µM
SMILES	IL-1B inflam inh	DT40 TDP1 CPT	HT1080NT lethal	HT1080 IDH1KD tx	ELG1 repair inh	DT40 TDP1 no CPT
CCc1nc2ccccc2c(C(=O)OCC(=O)NCc2ccc3c(c2)OCO3)c1C	n	u	n	n	u	18µM
CC(C)(C)OC(=O)[C@H](Cc1ccccc1)NC(=O)c1nc[nH]c1C(=O)N[C@@H](Cc1ccccc1)C(=O)OC(C)(C)C	n	15µM	n	u	u	18µM
CC(=O)C(Cc1ccccc1)NC(=O)COC(=O)CCN1C(=O)C2CC=CCC2C1=O (stereo unspecified)	n	n	n	n	n	n
Cc1ccccc1NC(=O)c1sc(Cl)nc1C	n	n	n	n	n	u
COc1cc(/C=C2/SC(=O)NC2=O)ccc1OCc1ccccc1	n	n	23µM	u	u	u
CC(Nc1ccc(Cl)cc1)c1cc(Cl)ccc1O (stereo unspecified)	n	u	u	u	n	18µM
Clc1ccc(Nc2ncnc3c2cnn3-c2ccccc2)cc1	-53.2	u	n	n	u	u
COc1ccc(-n2nc(C(=O)NCC(=O)NCCN(C)C)c3ccccc3c2=O)c(OC)c1	n	n	n	n	n	n
CC(OC(=O)Cc1cccc(C(F)(F)F)c1)C(=O)Nc1ccc(Cl)cn1 (stereo unspecified)	n	n	n	u	n	n
COc1cccc(CCc2nc3ccccc3c(=O)n2N)c1	n	u	n	n	x	21µM
Cc1ccc(C(C(=O)NC2CCCCC2)N(Cc2ccccc2)C(=O)Cc2c[nH]c3ccccc23)o1 (stereo unspecified)	u	u	n	n	u	u
CC(=O)Nc1ccc(-c2csc(NCc3ccccc3)n2)cc1	n	n	n	n	u	u
COc1ccc(C(C)(O)c2nc(-c3cnc4ccccc4c3)cs2)cc1 (stereo unspecified)	n	u	n	n	x	u
Cc1ccc(C(=O)NNC(=S)NCC2CCCO2)cc1[N+](=O)[O-] (stereo unspecified)	n	u	n	n	n	u
Cc1nccn1-c1cc(C(C)(C)C)nc2c(-c3ccccc3)cnn12	n	u	n	n	u	u
CC1=C(C(=O)N2CCN(c3cc(C)ccc3C)CC2)C2(CCC(C)CC2)OC1=O (stereo unspecified)	x	u	x	x	n	u
COc1ccc(C2CC(C(F)(F)F)n3nc(C(=O)N(C)Cc4cn(C)nc4C)c(Cl)c3N2)cc1 (stereo unspecified)	n	u	n	n	n	18µM
C/C(=N\O)c1cc(Cl)cc(Cl)c1O	-83	n	u	n	n	n
CS(=O)(=O)N1CCC2(CCN(C(=O)Nc3cccc(F)c3)CC2)CC1	x	n	x	x	x	n
